# Values joined by “and” are separate entries in the source; they are usually repeats but may differ in a detail not shown here. Equal entries are not always repeated. About 83,000 compounds went through this panel and 20% of them were active in at least one assay; those are over-represented in the sample as a whole.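 Single-dose data. Exposure time 48 hours. Values below 10 considered active.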 Values without a mark were called inactive. Active and inactive are the calls of the source.
# System: HL-60(TB) leukemia
# Test: NCI-60 one-dose screen, 48 h (100 = growth as untreated, 0 = no growth, -100 = all killed)
# Conditions: 10 µM unless noted
row,Structure (SMILES),growth
1,O=c1c2sc3ccccc3c2nnn1-c1ccc(F)c(Cl)c1,73.7%
2,O=C1CCCN1C(O)CCN(Cc1ccccc1)Cc1ccc(Cl)cc1 (centres undefined),96.4%
3,C=C1C(=O)O[C@H]2[C@H]1CC/C(COC(=O)NCc1cc3ccccc3[nH]1)=C\CC[C@@]1(C)O[C@@H]21,-51.4% (active)
4,CC1(C)CC[C@]2(C(=O)NCCNCCN)CC[C@]3(C)C(=CC[C@@H]4[C@@]5(C)CCC(=O)C(C)(C)[C@@H]5CC[C@]43C)[C@@H]2C1,-52.9% (active)
5,CCOC(=O)C1=C(N)Oc2cc(OC)ccc2C1c1ccc(F)c(F)c1 (centres undefined),-9% (active)
6,CCCCN(CCCC)c1ccc(C(=O)O)cc1,104%
7,COc1cc2nc(-c3ccc(C(F)(F)F)cc3)cc(OCCN3CCCC3)c2cc1OC,66.8%
8,Oc1c(Cl)cc(Cl)c2ccc(Cn3cc(-c4cc(C(F)(F)F)cc(C(F)(F)F)c4)nn3)nc12,-13.7% (active)
9,CCCCN(CCCC)CCc1c(C)cc(C)c(CCN(CCCC)CCCC)c1O,7.15% (active)
10,N#CCCN1C(=O)CCC1C(=O)O (centres undefined),85.9%
11,Cn1c(=O)c2[nH]c(CCCCCCCCc3nc4ccccc4[nH]3)nc2n(C)c1=O,59.4% and 71.2%
12,CN(C)CCNc1nc2ccccc2c2c(=O)c3ccccc3sc12,9.19% (active)
13,CCc1ccccc1-n1c(N)c(C#N)c(-c2ccc(N(C)C)cc2)c(C#N)c1=O,96.4%
14,COc1ccc(-c2nc3sc(-c4ccc(OC)cc4)c(-c4ccc(OC)cc4)n3c2/C=C/c2ccc(C(C)C)cc2)cc1,97%
